Screen size: about 400,000 compounds; about 5,500 (1.4%) were called active. A call without a number means that no potency is given here. Another 9% or so got no clear call; they are omitted. The call rests on the fitted dose curve; in most records, active means well fitted cell-killing curve with a large enough effect; inconclusive means small, poorly fitted or top-dose-only effect, or effect the other way; inactive means flat fitted curve, though single readings scatter. Only a selection was taken, and actives are over-represented in it overall.
Potency means the concentration at half of the fitted maximal effect.

A short description of the assay: qHTS assay for MDR1-selective chemotherapeutics: Primary screen using the parental adenocarcinoma cell KB-3-1. Further: nearly all actives have a fitted effect of over 60% in size. The following applies: KB-3-1 viability, CellTiter-Glo ATP luminescence, 72 h; series mostly up to 46.1 µM. From the text:
A prime difficulty in effectively treating cancer is the development of cellular resistance to multiple structurally unrelated anticancer drugs, a phenomenon known as multidrug resistance (MDR). […] Numerous strategies to overcome P-gp-mediated MDR have been explored, including the design of drugs that evade recognition and efflux, and development of inhibitors to block efflux and restore drug accumulation. […] An alternative approach is to exploit resistance by identifying drugs that target MDR cells over the non-resistant parental cells from which they were selected. […] The development of MDR1-selective agents represents a new strategy for resolving multidrug resistance, as it remains a long-standing clinical challenge for cancer chemotherapy.
Our goal is to identify compounds that selectively kill P-gp-expressing MDR cells. We will identify MDR1-selective compounds by comparing toxicity of compounds in the screening library against parental, drug-naive (KB-3-1) adenocarcinoma cells as well as their drug-selected MDR sub-line (KB-V1). The differential toxicity of compounds against these two cell lines will be used to identify MDR1-selective compounds, whose cytotoxicity is potentiated, rather than diminished, by P-gp expression. This assay will be utilized to conduct a quantitative high-throughput screen (qHTS) in collaboration with the NIH Chemical Genomics Center to identify selective agents, and probe hits arising from the screen will be validated using secondary assays and characterized through a well-established follow-up research program. This screen was run against the entire NCGC library collection of about 400,000 compounds.
NIH Molecular Libraries Probe Production Network [MLPCN]
NIH Chemical Genomics Center [NCGC]
PI: Michael Gottesman PhD, National Cancer Institute, NIH
Briefly, 5 microL of media containing either KB-3-1 cells (columns 1-2, 4-48) are dispensed into Greiner white, treated solid-bottom 1536-well assay plates (media-only control is added to column 3). Compounds are then transferred via Kalypsys pin tool equipped with 1536-pin array (10 nL slotted pins, V&P Scientific, San Diego, CA). Following addition of compound, the plates are incubated at 37 degrees C for 72 hours. CellTiter-Glo (2.5 µL/well) is then added, and the plates are read in a ViewLux reader (Perkin-Elmer, clear luminescence filter, 1 second exposure, 1x binning) following a 10 minute incubation. All cells are dispensed in DMEM phenol-red free media containing 10% FBS.
Library plates were screened starting from the lowest and proceeding to the highest concentration. Vehicle-only plates, with DMSO being pin-transferred to columns 5-48, will be inserted uniformly at the beginning and the end of each library in order to monitor and record any shifts in the background, which can be affected by reagent dispensers or loss in enzyme activity over time. Screening data will be corrected, normalized, and concentration-effect relationships will be derived by using publicly-available NCGC, NCATS curve fitting algorithms (http://ncgc.nih.gov/pub/openhts).
For `CCC(C)(O)C(=O)OC1C(=O)OC2CC3C(C)=CC(=O)C(O)C3(C)C3C4(O)OCC23C1C(C)C4O` (stereo not given), the Potency is 0.291 µM (active).

As for `O=C1NCN(c2ccccc2)C12CCN(C(c1cccs1)c1nnnn1C1CCCCC1)CC2` (stereo not given), the Potency result was “inactive”.

For `CCn1cc(CN2CCCC(C(=O)c3cccc(C(F)(F)F)c3)C2)cn1` (stereo not given), the Potency entry is “inactive”.

For the compound `Cc1ccc(OC(=O)N(C)C[C@@H]2OCc3cnnn3CCCC(=O)N([C@H](C)CO)C[C@@H]2C)cc1`, the Potency entry is “inactive”.

`O=c1c2ccccc2[nH]c(=S)n1-c1cccc(Cl)c1`: the Potency entry was “inactive”.

With `CCOC(=O)c1c(N)n(Cc2ccccc2)c2nc3ccccc3nc12`, the Potency entry was “inactive”.

Turning to `CCOC(=O)[C@]12Cc3ccccc3[C@H]1N(C1CCCCC1)C(=O)c1cc(OC)ccc12`, the Potency is 4.61 µM (active).

On to `COc1cc(C(=O)N2Cc3ccc(Br)cc3-n3nncc3C2)cc(OC)c1OC`, for which the Potency entry is “inactive”.

On to `O=P(OC1=CCCCC1)(c1ccccc1)c1ccccc1`, for which the Potency entry was “inactive”.

Consider `CCOC(=O)CNC(=O)N1Cc2cc(N3CCCCC3)ccc2-n2nncc2C1`, for which the Potency entry is “inactive”.

With `c1ccc(N2Cc3ccccc3-n3nncc3C2)nc1`, the Potency result is “inactive”.

Take `CCCCCCCCCCCCn1ccc(=N)cc1`: the Potency was 1.3 µM (active).

Consider `S=C(NCCc1ccccc1)N1Cc2cc(N3CCOCC3)ccc2-n2nncc2C1`, for which the Potency entry is “inactive”.

On to `O=C(NCC1=C(c2ccc3ccccc3c2)C[C@@H]2CC[C@H]1N2Cc1ccco1)c1cccs1`, for which the Potency result was “inactive”.

In the case of `C[C@]12CCC3C(CC[C@H]4C[C@@H](O)CC[C@]34C)C1CC[C@@H]2O` (stereo not given in full), the Potency result was “inactive”.

As for `Cn1cc(/C=C/c2nc3ccccc3c(=O)n2-c2ccccc2)c2ccccc21`, the Potency entry is “inactive”.

With `c1cc2c(c(NC3=NCCCS3)c1)CCCC2`, the Potency entry is “inactive”.

With `O=C(O)/C=C/c1ccc2c(c1)OCO2`, the Potency result is “inactive”.

Take `O=c1[nH]c2ccccc2n1C1CCN(C(c2ccnc3ccccc23)c2nnnn2Cc2ccccc2)CC1` (stereo not given): the Potency result is “inactive”.

Turning to `CCCCCCN=C(CC)c1c(O)n(CCCC)c(=O)[nH]c1=O`, the Potency is 18.4 µM (active).

As to `CCCCn1c(O)c(C(CC)=NCc2ccco2)c(=O)[nH]c1=O`, the Potency entry was “inactive”.

As to `COC(=O)C1=C(c2ccccc2)C[C@@H]2CC[C@H]1N2C(=O)NCc1ccco1`, the Potency result was “inactive”.

For `O=C(O)c1cc[c]([Sb](=[O])([OH])[OH])cc1[N+](=O)[O-]`, the Potency entry is “inactive”.

With `C[C@]12CC[C@H](O)C[C@H]1CC[C@@H]1C2CC[C@]2(C)[C@@H](C3=CC(=O)OC3)[C@@H](O)C[C@]12O` (stereo not given in full), the Potency is 2.31 µM (active).

Regarding `C[C@H]1CN([C@@H](C)CO)C(=O)CCCn2nncc2CO[C@H]1CN(C)C(=O)Oc1cccc2ccccc12`, the Potency entry was “inactive”.

Regarding `COc1cccc(C(c2nnnn2-c2ccc3c(c2)OCCO3)N2CCC3(CC2)C(=O)NCN3c2ccccc2)c1OC` (stereo not given), the Potency entry was “inactive”.

With `COc1ccc(NC(=O)N2Cc3ccccc3-n3nncc3C2)cc1`, the Potency entry was “inactive”.

With `COC(=O)CN(CCCl)P1(=O)OCCCN1CCCl` (stereo not given), the Potency entry was “inactive”.

With `CC(C)CN1Cc2cc(N3CCCCC3)ccc2-n2nncc2C1`, the Potency entry was “inactive”.

Consider `CCC(=NCCCO)c1c(O)n(-c2ccc(OC)cc2)c(=O)[nH]c1=O`, for which the Potency entry was “inactive”.

For the compound `CCOC(=O)[C@]12Cc3cc(OC)ccc3[C@H]1N(C(C)C)C(=O)c1ccccc12`, the Potency is 6.51 µM (active).

As for `COc1cc(Cn2c(N)c(C(=O)NCc3ccco3)c3nc4ccccc4nc32)cc(OC)c1OC`, the Potency is 23.1 µM (active).

`Cc1nnc(NC(=O)c2cccn(Cc3cccc(F)c3)c2=O)s1`: the Potency entry is “inactive”.

Regarding `O=C(NC1CCCCC1)N1Cc2cc(N3CCCCC3)ccc2-n2nncc2C1`, the Potency entry was “inactive”.

As for `COC1C(O)C(C)OC(OC2CCC3(C=O)C(CCC4C3CCC3(C)C(C5=CC(=O)OC5)CCC43O)C2)C1O` (stereo not given), the Potency was 0.0058 µM (active).

Regarding `C[C@]12CCC3C(CC[C@H]4C[C@@H](O)CC[C@]34C)C1C[C@@H](O)[C@H]2O` (stereo not given in full), the Potency entry was “inactive”.

Regarding `ClCCN(CCCl)c1ccc(C=Nc2ccc(/C=C/c3ccnc4ccccc34)cc2)cc1`, the Potency entry is “inactive”.

For `CC(=O)NCC1=C(c2ccc3ccccc3c2)C[C@@H]2CC[C@H]1N2Cc1ccco1`, the Potency result was “inactive”.

On to `Cc1ccc(NC(=O)N(Cc2ccc3c(c2)OCO3)C2CCN(Cc3ccccc3)CC2)cc1F`, for which the Potency entry is “inactive”.

Take `O=C1C2CCN(CC2)C1(CO)CO`: the Potency entry was “inactive”.
